Rows were chosen to be rich in hits. Some 19% of all compounds tested hit in one or more screens of this group.
HT1080 IDH1KD tx – HT-1080 IDH1 knockdown cell toxicity (counter line) | HT-1080 IDH1 knockdown viability, ATP luminescence, 48 h | Potency, µM (doses to about 46.1 µM), without a hit: top-dose activity, negative = toxicity, most hits filed as cytotoxic | 360,000 tested, 2% active | AID 686971;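 further: potency means the concentration at half of the fitted maximal effect; 0% = DMSO wells and -100% = cell-free medium wells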
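Knockdown cells (IDH1KD HT-1080) received compounds 2 h after plating at 750 cells/well and were kept 48 h at 37 °C in 5% FBS RPMI. A CellTiter-Glo luminescence read gave % activity for curve fitting.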
IL-1B inflam inh – blocks inflammasome-driven IL-1 beta release | 360,000 tested, 4.7% active | activity change, % at 57.5 µM | THP-1 LPS/ATP IL-1B secretion, AlphaLISA, 16 h; active compounds read low; in the data active means activity change below about -50%; inconclusive means mostly about -30% to -49%
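THP-1 cells pretreated 1 hr with compounds (up to 57.5 uM final), then stimulated with LPS (250 ng/mL final) plus ATP (1.25 mM final); secreted IL-1B measured by AlphaLISA after 16 hr, decreased signal indicating inhibition.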
DT40 TDP1 CPT – growth inhibition of DT40 Tdp1-/-;hTDP1 cells with camptothecin (screen for TDP1 inhibitors); Potency, µM (doses to about 46.2 µM), for inactives: at the highest dose activity change, negative = growth inhibition, most hits filed as inhibitors; chicken DT40 Tdp1-/-;hTDP1 cells + 20 nM CPT, ATP luminescence, 48 h; 420,000 tested, 12% active; AID 686979; further: potency means the concentration at half of the fitted maximal effect; nearly all actives have a fitted effect of over 55% in size
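Cell growth measured by CellTiter-Glo luminescence after a minimum 48 h, 37 C compound exposure with 20 nM CPT in Tdp1-knockout DT40 cells stably expressing hTDP1, seeded 400/well; qHTS titration format.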
TDP1 cell noCPT – qHTS for Inhibitors of human tyrosyl-DNA phosphodiesterase 1 (TDP1): qHTS in cells in absence of CPT | 420,000 tested, 15% active | DT40 Tdp1-/- hTDP1 cells, no CPT, ATP luminescence, 48 h | Potency, µM (series often up to 46.2 µM), for inactives: at the top dose activity change, negative = growth inhibition, most hits filed as inhibitors | AID 686978, 2013; further: potency means the concentration at half of the fitted maximal effect; nearly all actives have a fitted effect of over 55% in size
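Chicken DT40 Tdp1-/- cells stably complemented with human TDP1 were seeded at 400 cells/well with DMSO in place of 20 nM camptothecin. After compound pinning, cells grew at least 48 hr at 37 °C; viability read by CellTiter-Glo luminescence.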
HT1080-NT tox – kills 2HG-producing HT-1080-NT fibrosarcoma cells; HT-1080-NT fibrosarcoma viability, CellTiter-Glo ATP luminescence, 48 h; Potency, µM (titrated, usually from 46.1 µM), without a hit: top-dose activity, negative = less viability, hits mostly cytotoxic; 360,000 tested, 1.6% active;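 further: NT is the 2HG producing partner of a matched IDH1 knockdown line; potency means the concentration at half of the fitted maximal effect; 0% = DMSO-treated cells and -100% = media-only wells without cells; nearly all actives have a fitted effect of over 55% in size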
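HT-1080-NT; 750 cells/well; 5% FBS RPMI; 48 h compound, 37 degrees C; CellTiter-Glo luminescence; curve fitting and curve-class assignment.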
Starred values were filed as active, the others as inactive; ? = inconclusive; . = not tested or not shown; [ ] = another dose, or the depositor's remark. Unless noted, the call rests on the fitted dose curve; in most records, active means well fitted curve in the direction sought with a large enough effect; inconclusive means small, poorly fitted or top-dose-only effect, or another doubt; inactive means no such curve, though single readings can be large; an effect the other way counts as inactive or inconclusive. Unless noted, on the % scale 0 is the no-effect control and ±100 the full control effect.

SMILES	HT1080 IDH1KD tx	IL-1B inflam inh	DT40 TDP1 CPT	TDP1 cell noCPT	HT1080-NT tox
CN1C(=C2C(=O)OC(C)(C)OC2=O)Sc2ccccc21	0%	-1	?	18µM*	3%
CCN1C(=O)C(CC(=O)Nc2ccc(OC)cc2)N(CCc2ccc(OC)cc2)C1=S (configuration not stated)	1%	-86*	?	?	-26%
COc1cc(=O)n2c(c1C(=O)N(C)Cc1cscn1)CCN(C(=O)c1ccc(C)cc1C)CC2	.	.	7%	-6%	.
CCN(CC)CCCn1c2c(c(SCC(=O)Nc3cc(OC)cc(OC)c3)nc1=O)CCC2	-16%	?	?	18µM*	-17%
CCCN(C(=O)CCc1nc(-c2ccc(OC)cc2)no1)c1ccccc1F	.	.	?	16µM*	.
CCN1C(=O)C(O)(CC(=O)c2ccccn2)c2ccccc21 (configuration not stated)	2%	29	5.8µM*	5.2µM*	3%
Cc1[nH]c2ccccc2c1C(=O)C(=O)NCCOc1ccccc1	4%	-7	11%	-9%	4%
O=C(Cc1c(Cl)cccc1Cl)N1CCN(S(=O)(=O)c2cccs2)CC1	8%	8	21µM*	?	9%[9.24 µM]
COC(=O)C1=CN(c2cccc(OCc3ccccc3)c2)C(N)=C(C#N)C1c1ccccc1 (configuration not stated)	1%	8	?	?	3%
O=C(CN1C(=O)NC2(CCc3ccccc32)C1=O)Nc1ccccc1Cl (configuration not stated)	-5%	2	-11%	-27%	-6%
C=CC[N+]1(CC#Cc2ccccc2)CCCC1	-1%	36	?	?	5%
Cc1cc(=O)oc2c3c(cc(OCC(=O)NCc4ccco4)c12)OC(C)(C)CC3	-5%	-14	?	?	-5%
Cn1cc(S(=O)(=O)N2CCc3ccccc32)cc1C(=O)NC(C)(C)C	-10%	36	3.3µM*	2.6µM*	?
O=C(O)c1ccc(/C=C(\c2nc3ccccc3[nH]2)c2nc3ccccc3s2)cc1	18µM*	-70*	?	-27%	?
CCC(C)NC(=O)C1(NC(=O)Nc2ccccc2)CCCCC1 (configuration not stated)	0%	-1	16µM*	18µM*	1%
O=C(NC1CCCCCC1)c1ccc(Br)o1	-5%	12	3%	-2%	-3%
Cc1cc(C)n2nc(SCC(=O)NC3CCCCC3C)nc2n1 (configuration not stated)	0%	-4	2%	-12%	-3%
CN(C)CC(=O)c1c(N)n(Cc2ccccc2)c(=O)n(C)c1=O	8%	3	11%	2%	1%
O=[N+]([O-])c1ccc(C2=Nn3c(Cn4nnc5ccccc54)nnc3SC2)cc1	5%	-9	21µM*	16µM*	-4%
COc1ccc2cc3cc(C(=O)NC4CC4)sc3nc2c1	-21%	0	23µM*	18µM*	-20%
COc1cc(OC)c(NC(=O)CN2CCCN(Cc3ccccc3C)S2(=O)=O)cc1Cl	.	.	?	1%	.
CC(=O)NC(c1ccc(C)cc1)c1cc(Cl)c2cccnc2c1O (configuration not stated)	?	42	5.2µM*	4.1µM*	-27%
COc1cccc(N2CCN(C(=O)c3cn(Cc4ccccc4)nc3-c3cccnc3)CC2)c1	3.3µM*	71	2.6µM*	2.1µM*	5.8µM*
CCN1CCN(Cc2ccc(NC(=O)c3ccc(C)c(NC(=O)C4=NN(c5ccccc5)C(=O)C4)c3)cc2C(F)(F)F)CC1	0%	16	?	?	-8%
O=C(CCN1C(=O)/C(=C/c2ccc(Cl)cc2)SC1=S)Nc1cccnc1	18%	6	29µM*	?	12%
COc1ccc(N2CCN(S(=O)(=O)c3ccc4c(c3)C(C(C)C)C(=O)N4)CC2)cc1 (configuration not stated)	.	.	18µM*	8.2µM*	.
Cc1cc(=O)n2c3c(c4c(cc13)c(CN(C)C)cc(=O)n4C)OC2	?	-13	8.2µM*	6.5µM*	-13%
O=C(Nc1ccc(N2CCCCC2)cc1)c1ccccn1	10µM*	-3	16µM*	10µM*	9.2µM*

From PubChem BioAssay
